What all share (details): mRNA level, 48 h; actives raise or lower the signal
Read-out in assay [1]: Fatty acid synthase (Homo sapiens) (UniProt P49327)
The experiment in a line: LTEA_HepaRG_FASN: Life Technologies and Expression Analysis (LTEA) Assay for Fatty Acid Synthase (FASN) using HepaRG (AID 2283448). Put shortly: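 Transcript-level assay: HepaRG liver cells are treated for 48 h across an eight-point range topping at 100 uM, and FASN mRNA, normalized to three housekeeping genes, is compared with DMSO controls in both directions.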

Read-out in assay [2]: Cyclin Dependent Kinase Inhibitor 1A (CDKN1A), CDKN1A (gene 1026)
Kind of assay: LTEA_HepaRG_CDKN1A: Life Technologies and Expression Analysis (LTEA) Assay for Cyclin Dependent Kinase Inhibitor 1A (CDKN1A) using HepaRG (AID 2283450). The method, boiled down: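 Read-out is CDKN1A mRNA by TaqMan qRT-PCR, normalized to three housekeeping genes and fitted in both directions against the DMSO baseline. Human HepaRG cells were treated 48 h with test chemicals up to 100 uM in half-log steps, 0.5% DMSO.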

Read-out in assay [3]: Cyclin D1 (CCND1), CCND1 (gene 595)
Kind of assay: LTEA_HepaRG_CCND1: Life Technologies and Expression Analysis (LTEA) Assay for Cyclin D1 (CCND1) using HepaRG (AID 2283451).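 For AC50: TaqMan qRT-PCR transcript level normalised to ACTB GAPDH and POLR2A housekeeping genes.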 The method, boiled down:
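HepaRG plated 48 h, medium switched to serum-free induction medium, chemicals added in duplicate (top 100 uM, half-log steps, 0.5% DMSO) for 48 h, cells lysed, RNA measured by TaqMan qRT-PCR.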

Read-out in assay [4]: catalase (CAT), CAT (gene 847)
Kind of assay: LTEA_HepaRG_CAT: Life Technologies and Expression Analysis (LTEA) Assay for catalase (CAT) using HepaRG (AID 2283452). Put shortly: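 Differentiated HepaRG cells in serum-free induction medium were dosed 48 h in duplicate, eight half-log concentrations from 100 uM in 0.5% DMSO. Transcript measured by TaqMan qRT-PCR, normalised to ACTB/GAPDH/POLR2A, fitted bidirectionally against DMSO.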

Read-out in assay [5]: flavin-containing dimethylaniline monooxygenases 3 (FMO3), FMO3 (gene 2328)
The experiment in a line: LTEA_HepaRG_FMO3: Life Technologies and Expression Analysis (LTEA) Assay for flavin-containing dimethylaniline monooxygenases 3 (FMO3) using HepaRG (AID 2283453).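 For AC50: FMO3 transcript by TaqMan qRT-PCR normalized to ACTB GAPDH and POLR2A.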 Put shortly: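 HepaRG, 48 h exposure, 8-pt half-log series from 100 uM, 0.5% DMSO vehicle, duplicates; FMO3 transcript by Fluidigm TaqMan qRT-PCR, housekeeping-normalized; gain/loss fit vs DMSO.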

Read-out in assay [6]: Cytochrome P450 (CYP1A1), CYP1A1 (gene 1543)
Kind of assay: LTEA_HepaRG_CYP1A1: Life Technologies and Expression Analysis (LTEA) Assay for Cytochrome P450 (CYP1A1) using HepaRG (AID 2283454). The method, boiled down:
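HepaRG, 48 h post-plating switched to serum-free induction medium; 8-pt conc-response (top 100 uM, half-log, 0.5% DMSO), duplicates, 48 h. Lysis in RLT, TaqMan qRT-PCR for CYP1A1; gain or loss vs DMSO.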

Read-out in assay [7]: CFLAR gene, CFLAR (gene 8837)
The experiment in a line: LTEA_HepaRG_CFLAR: Life Technologies and Expression Analysis (LTEA) Assay for CFLAR gene using HepaRG (AID 2283455). The method, boiled down:
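HepaRG cells were plated for 48 h, switched to serum-free induction medium, then exposed in duplicate for 48 h to 8 concentrations (top 100 uM, half-log steps, 0.5% DMSO). CFLAR mRNA was measured by qRT-PCR, normalized to ACTB, GAPDH and POLR2A.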

Read-out in assay [8]: Forkhead box O1 (FOXO1), FOXO1 (gene 2308)
Kind of assay: LTEA_HepaRG_FOXO1: Life Technologies and Expression Analysis (LTEA) Assay for Forkhead box O1 (FOXO1) using HepaRG (AID 2283456). Put shortly:
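Differentiated human HepaRG cells in serum-free induction medium were exposed in duplicate for 48 h to eight half-log concentrations (top 100 uM, 0.5% DMSO). FOXO1 mRNA was measured by TaqMan qRT-PCR, normalised to ACTB, GAPDH and POLR2A, and fitted bidirectionally against DMSO.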

Read-out in assay [9]: growth arrest and DNA damage 45 (GADD45A), GADD45A (gene 1647)
The experiment in a line: LTEA_HepaRG_GADD45A: Life Technologies and Expression Analysis (LTEA) Assay for growth arrest and DNA damage 45 (GADD45A) using HepaRG (AID 2283458). Put shortly: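 Human HepaRG liver cells are treated in duplicate for 48 h with chemicals in 0.5% DMSO, highest concentration 100 uM. Expression is read by qRT-PCR and analyzed in both directions against vehicle.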

Read-out in assay [10]: Forkhead box O3 (FOXO3), FOXO3 (gene 2309)
Kind of assay: LTEA_HepaRG_FOXO3: Life Technologies and Expression Analysis (LTEA) Assay for Forkhead box O3 (FOXO3) using HepaRG (AID 2283459). The method, boiled down:
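Differentiated human HepaRG cells in serum-free induction medium were exposed in duplicate for 48 h to eight half-log concentrations up to 100 uM in 0.5% DMSO. FOXO3 mRNA was quantified by qRT-PCR, normalized to ACTB, GAPDH and POLR2A, with bidirectional fitting versus DMSO.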

Read-out in assay [11]: ABC Transporter (ABCB1), ABCB1 (gene 5243)
Kind of assay: LTEA_HepaRG_ABCB1: Life Technologies and Expression Analysis (LTEA) Assay for ABC Transporter (ABCB1) using HepaRG (AID 2283460). Put shortly:
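Differentiated human HepaRG cells, plated 48 h then switched to serum-free induction medium, were exposed in duplicate to eight half-log concentrations up to 100 uM in 0.5% DMSO for 48 h. ABCB1 mRNA was measured by TaqMan qRT-PCR, normalized to ACTB/GAPDH/POLR2A.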

Read-out in assay [12]: growth arrest and DNA damage 45 (GADD45B), GADD45B (gene 4616)
The experiment in a line: LTEA_HepaRG_GADD45B: Life Technologies and Expression Analysis (LTEA) Assay for growth arrest and DNA damage 45 (GADD45B) using HepaRG (AID 2283461). The method, boiled down: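 HepaRG, ~100,000 cells/well, 48 h plating; serum-free induction medium; cpd 100 uM top, half-log x8, 0.5% DMSO, duplicate, 48 h; lysis in RLT, RNA isolation, qRT-PCR; norm ACTB/GAPDH/POLR2A; bidirectional fit vs DMSO.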

Read-out in assay [13]: ABC Transporter (ABCC3), ABCC3 (gene 8714)
Kind of assay: LTEA_HepaRG_ABCC3: Life Technologies and Expression Analysis (LTEA) Assay for ABC Transporter (ABCC3) using HepaRG (AID 2283462). Put shortly: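 Human HepaRG, 48 h dosing, 8-pt half-log series from 100 uM, 0.5% DMSO vehicle, duplicates. ABCC3 mRNA by TaqMan qRT-PCR, housekeeping-normalized; bidirectional curve fit vs DMSO.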

Read-out in assay [14]: ABC Transporter (ABCB11), ABCB11 (gene 8647)
Kind of assay: LTEA_HepaRG_ABCB11: Life Technologies and Expression Analysis (LTEA) Assay for ABC Transporter (ABCB11) using HepaRG (AID 2283463). Put shortly:
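Differentiated human HepaRG cells were exposed for 48 h in serum-free induction medium to eight half-log concentrations up to 100 uM in 0.5% DMSO. ABCB11 mRNA was quantified by qRT-PCR, normalized to ACTB, GAPDH and POLR2A, and fitted bidirectionally versus DMSO.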

Read-out in assay [15]: ABC Transporter (ABCC2), ABCC2 (gene 1244)
The experiment in a line: LTEA_HepaRG_ABCC2: Life Technologies and Expression Analysis (LTEA) Assay for ABC Transporter (ABCC2) using HepaRG (AID 2283464). The method, boiled down:
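HepaRG, 48 h post-plating; serum-free induction medium; cpd 8-pt, 100 uM top, half-log, 0.5% DMSO, duplicate, 48 h. Readout: ABCC2 mRNA by qRT-PCR, norm. ACTB/GAPDH/POLR2A. Bidirectional fit vs DMSO baseline.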

Read-out in assay [16]: Broad substrate specificity ATP-binding cassette transporter ABCG2 (Homo sapiens) (UniProt Q9UNQ0)
Kind of assay: LTEA_HepaRG_ABCG2: Life Technologies and Expression Analysis (LTEA) Assay for ABC Transporter (ABCG2) using HepaRG (AID 2283465). Put shortly: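 Differentiated HepaRG cells in serum-free induction medium were exposed for 48 h, in duplicate, to eight half-log concentrations up to 100 uM in 0.5% DMSO. ABCG2 mRNA was measured by TaqMan qRT-PCR, normalized to ACTB, GAPDH and POLR2A, and fitted bidirectionally versus DMSO.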

Read-out in assay [17]: ATP-citrate lyase (ACLY), ACLY (gene 47)
Kind of assay: LTEA_HepaRG_ACLY: Life Technologies and Expression Analysis (LTEA) Assay for ATP-citrate lyase (ACLY) using HepaRG (AID 2283466). The method, boiled down: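 Differentiated human HepaRG cells in serum-free induction medium exposed 48 h, in duplicate, to eight half-log concentrations from 100 uM top in 0.5% DMSO; ACLY mRNA measured by qRT-PCR, normalized to ACTB, GAPDH, POLR2A, fitted bidirectionally versus DMSO.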

Read-out in assay [18]: Peroxisomal acyl-coenzyme A oxidase 1 (ACOX1) gene, ACOX1 (gene 51)
Kind of assay: LTEA_HepaRG_ACOX1: Life Technologies and Expression Analysis (LTEA) Assay for Peroxisomal acyl-coenzyme A oxidase 1 (ACOX1) gene using HepaRG (AID 2283467). Put shortly: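 Differentiated human HepaRG cells were exposed in duplicate for 48 h in serum-free induction medium to eight half-log concentrations up to 100 uM in 0.5% DMSO. ACOX1 mRNA was then quantified by TaqMan qRT-PCR, normalized to ACTB, GAPDH and POLR2A.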

SMILES strings stand for the structures. Activity calls are given as the source filed them. Rule for the calls: active = hit-call score of the fitted dose curve at least 0.9, where 1 is the maximum; inactive = score below 0.9.

As usually defined, the AC50 is the midpoint of the concentration-response curve, whichever way the signal moves.

Fatty acid synthase (Homo sapiens), sequence (P49327 whole entry, looked up): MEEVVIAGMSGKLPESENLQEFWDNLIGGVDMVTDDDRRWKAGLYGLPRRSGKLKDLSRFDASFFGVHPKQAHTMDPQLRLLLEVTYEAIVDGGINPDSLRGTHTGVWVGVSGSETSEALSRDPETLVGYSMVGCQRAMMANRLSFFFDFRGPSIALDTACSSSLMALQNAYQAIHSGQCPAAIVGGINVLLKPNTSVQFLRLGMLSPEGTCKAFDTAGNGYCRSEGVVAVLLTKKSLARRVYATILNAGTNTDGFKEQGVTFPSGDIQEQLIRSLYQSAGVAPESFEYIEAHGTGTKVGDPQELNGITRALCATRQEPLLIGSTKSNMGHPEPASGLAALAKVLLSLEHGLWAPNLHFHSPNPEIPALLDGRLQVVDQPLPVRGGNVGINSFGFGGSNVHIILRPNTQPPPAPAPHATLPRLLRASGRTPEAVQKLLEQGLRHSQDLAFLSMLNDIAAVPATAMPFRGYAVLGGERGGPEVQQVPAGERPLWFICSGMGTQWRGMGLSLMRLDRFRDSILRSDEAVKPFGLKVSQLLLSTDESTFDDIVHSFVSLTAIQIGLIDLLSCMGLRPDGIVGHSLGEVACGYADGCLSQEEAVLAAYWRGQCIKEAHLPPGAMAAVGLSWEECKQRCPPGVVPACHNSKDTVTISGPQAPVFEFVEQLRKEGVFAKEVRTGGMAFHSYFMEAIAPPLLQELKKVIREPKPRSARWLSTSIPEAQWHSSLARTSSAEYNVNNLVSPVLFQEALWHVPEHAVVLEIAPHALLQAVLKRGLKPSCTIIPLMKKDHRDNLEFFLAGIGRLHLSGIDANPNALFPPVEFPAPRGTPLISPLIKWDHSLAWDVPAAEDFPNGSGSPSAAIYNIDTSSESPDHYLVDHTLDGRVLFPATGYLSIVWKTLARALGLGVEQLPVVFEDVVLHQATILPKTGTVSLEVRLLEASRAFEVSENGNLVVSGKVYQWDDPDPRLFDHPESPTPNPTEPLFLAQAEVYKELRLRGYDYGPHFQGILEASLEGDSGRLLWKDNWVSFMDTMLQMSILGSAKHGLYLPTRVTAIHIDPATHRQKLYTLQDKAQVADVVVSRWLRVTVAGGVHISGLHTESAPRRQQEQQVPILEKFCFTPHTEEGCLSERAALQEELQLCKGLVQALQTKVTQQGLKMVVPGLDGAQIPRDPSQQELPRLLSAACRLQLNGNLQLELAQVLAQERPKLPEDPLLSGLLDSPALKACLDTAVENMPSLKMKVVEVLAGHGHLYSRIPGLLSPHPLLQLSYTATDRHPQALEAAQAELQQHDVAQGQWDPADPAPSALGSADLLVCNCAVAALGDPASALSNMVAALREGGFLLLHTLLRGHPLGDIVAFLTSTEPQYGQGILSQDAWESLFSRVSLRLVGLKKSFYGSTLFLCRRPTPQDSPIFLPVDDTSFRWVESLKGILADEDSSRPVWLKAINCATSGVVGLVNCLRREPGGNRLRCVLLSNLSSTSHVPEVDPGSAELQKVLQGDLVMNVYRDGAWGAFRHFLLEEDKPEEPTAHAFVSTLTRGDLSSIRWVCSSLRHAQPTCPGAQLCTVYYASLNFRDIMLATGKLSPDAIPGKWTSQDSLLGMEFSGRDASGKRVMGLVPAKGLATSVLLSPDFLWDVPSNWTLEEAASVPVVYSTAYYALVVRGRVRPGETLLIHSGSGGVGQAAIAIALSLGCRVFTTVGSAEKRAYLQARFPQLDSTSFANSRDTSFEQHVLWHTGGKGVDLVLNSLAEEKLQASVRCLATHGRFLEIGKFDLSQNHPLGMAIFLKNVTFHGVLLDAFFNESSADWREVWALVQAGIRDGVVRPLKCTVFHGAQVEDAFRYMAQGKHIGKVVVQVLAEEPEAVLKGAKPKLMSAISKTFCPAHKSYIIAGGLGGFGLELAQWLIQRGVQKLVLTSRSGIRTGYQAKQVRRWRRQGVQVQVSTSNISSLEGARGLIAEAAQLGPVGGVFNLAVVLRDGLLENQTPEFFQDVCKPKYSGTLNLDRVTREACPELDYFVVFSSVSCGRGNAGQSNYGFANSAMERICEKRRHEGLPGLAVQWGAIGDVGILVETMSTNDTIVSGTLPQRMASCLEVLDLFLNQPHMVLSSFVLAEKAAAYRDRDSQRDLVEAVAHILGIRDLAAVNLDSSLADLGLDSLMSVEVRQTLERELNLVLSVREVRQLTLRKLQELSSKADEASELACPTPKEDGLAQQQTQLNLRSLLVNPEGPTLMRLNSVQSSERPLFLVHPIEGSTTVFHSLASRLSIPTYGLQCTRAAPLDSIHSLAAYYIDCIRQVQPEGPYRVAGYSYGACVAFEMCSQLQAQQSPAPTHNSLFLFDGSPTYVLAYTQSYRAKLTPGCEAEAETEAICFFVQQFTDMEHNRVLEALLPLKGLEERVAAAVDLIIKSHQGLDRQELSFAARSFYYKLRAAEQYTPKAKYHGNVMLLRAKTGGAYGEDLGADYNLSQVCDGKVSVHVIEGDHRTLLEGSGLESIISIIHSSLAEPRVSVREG
Broad substrate specificity ATP-binding cassette transporter ABCG2 (Homo sapiens), sequence (Q9UNQ0 whole entry, looked up): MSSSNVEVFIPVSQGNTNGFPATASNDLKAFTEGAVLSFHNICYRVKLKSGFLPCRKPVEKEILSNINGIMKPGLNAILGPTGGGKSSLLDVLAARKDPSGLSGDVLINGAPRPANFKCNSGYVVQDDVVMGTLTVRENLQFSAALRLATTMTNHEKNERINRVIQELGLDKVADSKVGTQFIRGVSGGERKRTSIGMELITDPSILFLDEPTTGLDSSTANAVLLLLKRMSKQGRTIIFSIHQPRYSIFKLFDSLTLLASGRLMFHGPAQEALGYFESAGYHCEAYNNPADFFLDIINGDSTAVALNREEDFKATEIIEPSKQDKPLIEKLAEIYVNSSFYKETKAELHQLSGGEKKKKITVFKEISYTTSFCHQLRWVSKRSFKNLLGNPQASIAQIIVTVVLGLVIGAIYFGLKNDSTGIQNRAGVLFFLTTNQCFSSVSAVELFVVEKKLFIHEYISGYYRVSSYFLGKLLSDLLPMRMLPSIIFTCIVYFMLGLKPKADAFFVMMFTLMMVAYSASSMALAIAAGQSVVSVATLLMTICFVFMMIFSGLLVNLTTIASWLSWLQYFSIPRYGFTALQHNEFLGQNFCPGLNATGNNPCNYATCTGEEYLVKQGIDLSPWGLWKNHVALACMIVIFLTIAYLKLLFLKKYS

On to `CCOP(=O)(OCC)Oc1cc(C)nc(C(C)C)n1`, for which the outcome in assay [1], in assay [2], in assay [3], in [4], in assay [5] and in [7] was inactive. For the same compound, the outcome in [8], in assay [9], in [10], in assay [11], in assay [12] and in assay [13] was inactive. Moreover, the compound was called inactive in assay [14], in assay [15], in assay [16], in [17] and in assay [18]. In addition, the AC50 in assay [6] was 50.2 µM (active).
As for `S=C1NCCN1`, the compound was called inactive in [1], in assay [2], in [3], in assay [4], in [5] and in [6]. For the same compound, the outcome in [7], in assay [8], in [9], in assay [10], in assay [11] and in assay [12] was inactive. The compound was classed as inactive in assay [13], in assay [14], in [15], in assay [16] and in [17]. Further, the AC50 in assay [18] was 0.232 µM (active).
Turning to `CC[C@H](C)[C@H]1O[C@]2(C=C[C@@H]1C)C[C@@H]1C[C@@H](C/C=C(\C)[C@@H](O[C@H]3C[C@H](OC)[C@@H](O[C@H]4C[C@H](OC)[C@@H](NC)[C@H](C)O4)[C@H](C)O3)[C@@H](C)/C=C/C=C3\CO[C@@H]4[C@H](O)C(C)=C[C@@H](C(=O)O1)[C@]34O)O2`, the AC50 is 16.4 µM (active) in [1]; 87.5 µM (active) in assay [3]; 12.7 µM (active) in [4]; 15.5 µM (active) in assay [5]; 13.4 µM (active) in assay [6]; 16.9 µM (active) in assay [7]. Besides, the concentration at half-maximal activity (AC50) in assay [8] is 27.9 µM (active); in assay [11] it was 23 µM (active); in assay [12] it was 50 µM (active); in [13], 31.6 µM (active); in [14], 39.6 µM (active); in assay [15], 13.3 µM (active). The AC50 in assay [16] was 14.4 µM (active); in [18], 13 µM (active). Also, the outcome in assay [2], in assay [9], in assay [10] and in assay [17] was inactive.
On to `CCC(CC)Nc1c([N+](=O)[O-])cc(C)c(C)c1[N+](=O)[O-]`, for which the result in assay [1], in assay [2], in assay [3], in assay [4], in assay [5] and in assay [7] was inactive. The outcome in assay [8], in assay [9], in [10], in [11], in [12] and in assay [13] was inactive. Besides, the compound was classed as inactive in assay [14], in assay [15] and in assay [18]. In addition, the half-maximal activity concentration (AC50) was 29.8 µM (active) in assay [6], 60.6 µM (active) in assay [16] and 89.4 µM (active) in assay [17].
